# Results as given in the supplement of paper PMC3334620.
# Whole data set: some 33,000 sequences, median “E-score (-0.5 to 0.5)” near -0.015, cut for the highest 2% near 0.3. The list comes from a sample in which the highest values are over-represented; it also holds similar and randomly drawn sequences.
# Target: T1, Abf1 (UniProt P14164)
# T1 sequence: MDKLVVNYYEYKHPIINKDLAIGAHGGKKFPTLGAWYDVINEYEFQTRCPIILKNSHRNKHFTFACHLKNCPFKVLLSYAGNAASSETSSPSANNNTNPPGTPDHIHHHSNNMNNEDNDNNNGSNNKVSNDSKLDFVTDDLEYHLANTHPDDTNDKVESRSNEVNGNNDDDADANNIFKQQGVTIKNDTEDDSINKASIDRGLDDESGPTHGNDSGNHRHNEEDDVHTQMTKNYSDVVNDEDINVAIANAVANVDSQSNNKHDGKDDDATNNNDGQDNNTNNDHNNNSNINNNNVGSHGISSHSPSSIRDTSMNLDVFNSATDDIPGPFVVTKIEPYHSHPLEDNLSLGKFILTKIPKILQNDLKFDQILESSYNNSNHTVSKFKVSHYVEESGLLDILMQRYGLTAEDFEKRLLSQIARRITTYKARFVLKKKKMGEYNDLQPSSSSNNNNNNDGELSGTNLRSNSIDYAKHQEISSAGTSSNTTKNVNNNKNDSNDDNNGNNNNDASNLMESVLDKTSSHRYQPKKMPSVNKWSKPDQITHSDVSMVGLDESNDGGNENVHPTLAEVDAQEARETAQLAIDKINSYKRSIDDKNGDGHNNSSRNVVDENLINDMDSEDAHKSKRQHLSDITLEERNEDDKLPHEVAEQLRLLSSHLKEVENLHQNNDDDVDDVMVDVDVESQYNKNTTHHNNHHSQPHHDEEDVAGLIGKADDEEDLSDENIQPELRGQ
# Assay: PBM E-score (8-mer binding enrichment) (E-score (-0.5 to 0.5)); higher = stronger / more preferred TF binding
# Conditions: protein concentration: 200 nM; construct: GST-full length
# Procedure, shortened: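 GST-tagged yeast TFs (full-length or DNA-binding domain) were made by PURExpress in vitro transcription/translation and applied at about 100-200 nM to universal all-10-mer Agilent arrays. The arrays were made double-stranded by primer extension, on fresh or once-stripped slides. Bound protein was detected with fluorescent anti-GST, and scans were normalised with masliner. Each ungapped eight-base word, pooled with its reverse complement, received an E-score (modified Wilcoxon-Mann-Whitney statistic) from the Universal PBM Analysis Suite.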
row,Sequence,PBM E-score
1,CCGGATGA,-0.024
2,CGTTACCC,-0.152
3,GTCACTCA,0.238
4,CACGGCGA,0.305
5,GCGTACGC,-0.158
6,GTCGTTGA,0.327
7,ATGATAAT,0.377
8,ATCAGCGA,-0.0614
9,ACGTGACT,0.174
10,AATCGAAA,0.126
11,TCCGGCGA,0.069
12,CAGGCACC,-0.178
13,ATTATGGG,0.00349
14,CATGATGG,-0.191
15,CAGCTTGA,-0.141
16,AATAGTAC,0.132
17,CGGAAGAG,-0.212
18,AAGTCCCC,-0.149
19,ATAATGAG,0.117
20,AGGTGATA,0.357
21,TATAAATA,0.257
22,AAGGCGGC,-0.00603

row,Sequence,PBM E-score
1,GATGATCC,0.0853
2,GGTAGCTA,-0.16
3,CACTGATA,-0.056
4,CACGGCAA,0.219
5,TAGTATAA,0.269
6,AAATATTA,0.217
7,CAACGAAA,0.23
8,GGACCCCC,-0.249
9,ACGACAAA,0.369
10,AGAAGTTG,-0.0778
11,TACCAAAA,0.0276
12,AGTGATGG,0.056
13,CCACGATA,0.143
14,TACACGGA,0.329
15,TCTACCAA,-0.0268
16,AGTGATGA,0.366
17,CACGGTGC,0.0971
18,GTGTACGA,0.337
19,ATGATCAC,0.335
20,ATTATACC,0.217
21,CGATGATA,0.305
22,AGTTCGGG,0.0167

row,Sequence,PBM E-score
1,AGAATGTC,0.188
2,TCTGATCA,0.155
3,GAATGAGA,0.0436
4,CCGTACCA,0.303
5,CACCAATG,0.0285
6,TGATCACA,0.292
7,AGACATAA,-0.0415
8,ACCGTACC,0.118
9,GTTCTGTA,-0.0186
10,CGCCTGAG,-0.0541
11,GTTTTCTA,-0.0572
12,TATCACCA,0.364
13,ACGATGAT,0.322
14,CCGTGTGA,0.301
15,TGGGATAA,-0.0897
16,TCATAGAA,0.121
17,CGGGGAGC,-0.00752
18,ATTTTACG,0.322
19,ACATGATG,0.119
20,CCGTAGAG,0.102
21,CGTATATC,0.255
22,AATAATTA,0.2

row,Sequence,PBM E-score
1,TCGATCGA,-0.141
2,ACCCGTAC,0.299
3,AGATATCG,0.11
4,GAGTTGTA,0.0502
5,ATACGGCA,0.376
6,CACGTCAC,0.368
7,ACGATATA,0.289
8,TACGATAA,0.179
9,AAAAGTTA,0.151
10,TGCCTCAA,-0.124
11,CAATCACC,0.0554
12,ATAATTAT,0.303
13,GTTAGTGA,0.17
14,GTTGACTA,-0.164
15,AACAGCAC,-0.13
16,ATCATGTA,0.208
17,TAGAAGCA,-0.0239
18,ACAACTCG,0.0757
19,AAAACGAG,0.0711
20,GGTCGCAA,-0.0813
